HCMV inh: human cytomegalovirus inhibition; HFF cells, HCMV-luciferase reporter, 72 h; active compounds read low; activity change, negative = inhibition, % at 57.5 µM; 4.5% of 410,000 active; AID 1259415; in the data active = activity change below about -60%; inconclusive = no clear call, values can overlap the other calls; inactive = above about -39%
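HFF cells seeded 16 h at 37C, treated with compounds, infected with luciferase-reporter HCMV at MOI 1 PFU/cell; luciferase read at 72 h post infection, normalized to buffer-only and Salinomycin controls.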
MARV entry inh: Marburg virus entry inhibition; Potency, µM (series often up to 37.8 µM), hits mostly inhibitors; Marburg virus pseudotyped entry inhibition, cell reporter; AID 540276; 1.8% of 300,000 active; calls by dose curve; tested in HEK293 cells
HCV inh: blocks hepatitis C virus | Huh7.5.1 HCVcc-Cre infection, luciferase reporter, 44 h | Potency, µM (highest dose often 41.8 µM), actives largely listed as inhibitors | 3.4% of 340,000 active | AID 651820; active = well fitted inhibition curve with a large enough effect; inconclusive = small, poorly fitted or top-dose-only effect, or another doubt; inactive = no such curve, though single readings can be large or run the other way
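Reporter virus HCVcc-Cre (~0.5 moi) infects cells exposed to compound; seeding density 1,000 cells/well with 4 h settling beforehand. Luminescence, 15 sec read, taken 44 h post-infection following a 15 min RT substrate incubation.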
FMDV antiviral: antivirals against foot and mouth disease virus. 1.2% of 410,000 active. FMDV antiviral cell-based qHTS. Potency, µM (doses to about 57.9 µM), actives largely listed as inhibitors; calls by dose curve; tested in HEK293T cells; also: read-out not given here; nearly all actives have a fitted effect of over 45% in size
Lassa entry inh: Lassa virus entry inhibition. Potency, µM (highest dose often 37.9 µM), actives largely listed as inhibitors. 1.2% of 300,000 active. Lassa virus pseudotype entry inhibition, cell reporter; calls by dose curve; tested in HEK293 cells; also: nearly all actives have a fitted effect of over 50% in size
A number is an active result; . = inactive; ? = inconclusive; / = no result shown; ! = a repeat was not active. Sampled rows, rich in hits. Any-hit rate of the full collection: about 7.9%.

SMILES | HCMV inh | MARV entry inh | HCV inh | FMDV antiviral | Lassa entry inh
COc1cc2c(cc1OC)C(C)N(C(=O)c1cccc([N+](=O)[O-])c1)CC2 (stereo not given) | -74 | . | . | . | .
COC(=O)[C@](O)(c1ccc(NC(=O)c2ccco2)c(OC)c1)C(F)(F)F | / | . | / | / | /
Cc1c(Cl)cccc1NC(=O)CCC(=O)NNC(=O)c1ccccc1 | . | . | . | . | .
CC(=O)c1ccc(NS(=O)(=O)c2ccc(C)cc2)cc1 | . | . | . | . | .
CC(=O)c1cc2c(cc1NC(=O)CCc1ccccc1)OCO2 | . | . | ? | . | .
COc1ccc(-c2nc3c(C(=O)NCCN(C)C)cccc3c3ccccc23)cc1 | . | ? | ? | . | ?
Cc1nn(CC(=O)NCc2ccc(N(C)C)cc2)c(=O)c2c(C)n(-c3ccc(Cl)cc3)nc12 | . | / | / | ? | .
COc1ccc(C(=O)/C=C/c2cn(CC(O)CN3CCc4ccccc43)c3ccccc23)cc1 (stereo not given) | . | ? | / | . | ?
Cc1nnc(SCC(=O)NN2C(=O)NC3(CCCCC3)C2=O)s1 | -61.8 | ? | . | . | .
Cc1cc(N2C(=O)C(=O)/C(=C(/O)c3ccccc3)[C@H]2c2cccs2)no1 | / | . | / | / | /
CC1=CC[C@@H](C)O[C@@]2(C1)C(=O)Nc1cccc(Br)c12 | / | . | / | / | ?
C/C(=N\NC(=O)c1cc(C)nc2ccccc12)c1ccccn1 | -114 | / | 2.8µM | . | /
O=c1cc(-c2ccccc2Cl)oc2ccc([N+](=O)[O-])c(O)c12 | . | . | . | . | .
CCc1ccc(NC(=O)C(=O)NCC(c2cccnc2)N2CCOCC2)cc1 (stereo not given) | . | / | / | . | ?
Cc1nnc(SCC(=O)Nc2cccc(S(=O)(=O)N3CCCCC3)c2)s1 | . | / | . | . | /
N#C/C(=C(/O)COC(=O)CSc1ccc2ccccc2c1)c1nc2ccccc2[nH]1 | -102 | ? | . | . | .
C=CCS/C(N)=N\N=C\c1c(O)ccc2ccccc12 | . | / | 22.4µM | . | /
CCC(CC)C(=O)Nc1cccc(C(=O)Nc2ccc(S(N)(=O)=O)cc2)c1 | . | . | . | . | .
CS(=O)(=O)N(CC(=O)NC1CCCCC1)Cc1ccc(F)cc1 | . | . | . | . | .
CC1C(=O)N(Cc2cn(CCC3OCCCO3)nn2)CCS(=O)(=O)N1Cc1ccc(-c2ccccc2)cc1 (stereo not given) | . | / | / | . | /
CCCCCCNc1nc(-c2ccc(OC)cc2)c(CCC(=O)O)s1 | -62 | . | . | . | .
CCOC(=O)c1ccc(NC(=O)NC2CC3CCC(C2)N3)cc1 (stereo not given) | . | / | 17.8µM | . | /
CC(C)(C)c1ccc(OCCC(=O)Nc2cccc(S(=O)(=O)N3CCOCC3)c2)cc1 | / | ? | / | 25µM | ?
CCc1ccc2nc(Nc3nc(COC)cc(=O)[nH]3)nc(C)c2c1 | . | . | ? | . | .
Cc1ccc(Cl)c(OCC(=O)NCC(c2cccs2)N2CCOCC2)c1 (stereo not given) | -67.7 | ? | 12.6µM | ? | ?
SMILES | HCMV inh | MARV entry inh | HCV inh | FMDV antiviral | Lassa entry inh
CC(=O)NCCc1ccc(S(=O)(=O)Nc2ccc(NC(=O)c3ccc(F)cc3)cc2)cc1 | . | . | 10µM | . | .
CC(=NNC(=S)N1CC2CCC(CC2)C1)c1cccc(C)n1 | -83.1 | ? | ? | . | ?
CCN1CCN(CC(=O)Nc2ccc(S(=O)(=O)N3C(C)CCCC3C)cc2)CC1 (stereo not given) | -99 | . | . | . | .
COc1ccc(N2CCN(CCCNC(=O)c3ccc4nc(CCc5ccccc5)oc4c3)CC2)cc1 | . | / | / | ? | 10µM
Cc1ccc(-n2c(=O)c3c(cnn3C)n(Cc3ccc(Cl)cc3)c2=O)cc1 | . | . | / | . | .
CC(C)(C)C1=CC(=O)C(N2CCOCC2)=CC1=O | . | ? | . | ? | 13µM
CCC(C)NC(=O)Nc1ccc(F)c(Cl)c1 (stereo not given) | -61.8 | . | . | . | .
CCc1nc2ccc(C(=O)O)cc2nc1CC | . | 2µM | . | ? | 14.6µM
Cc1nnc(NC(=O)CSc2nc3c([nH]c4ccccc43)c(=O)n2-c2ccc(Cl)cc2)s1 | . | / | / | . | .
O=C(NC1CC1)C1=C[C@H](c2csc3ccccc23)C[C@H](OCCCCO)O1 | . | / | . | . | /
COc1cc(CN2CC(=O)N(c3ccc(C)c(Cl)c3)C2=S)cc(OC)c1OC | . | . | . | . | .
O=C(Nc1nccs1)c1cc(S(=O)(=O)N2CCCCC2)ccc1Cl | . | ? | . | ? | .
CN1C(=O)C(n2ccc3ccccc32)c2cc(OC(F)(F)F)ccc21 (stereo not given) | . | / | / | / | /
CC(=O)N(C1=C(N2CCOCC2)C(=O)c2ccccc2C1=O)c1ccc(C(=O)O)cc1 | . | / | . | ? | /
CCN1CCc2c(sc(NC(=O)C3COc4ccccc4O3)c2C(N)=O)C1 (stereo not given) | -71 | . | / | . | .
Cc1ccc2nc(CCl)[n+]([O-])c(-c3ccccc3)c2c1 | . | . | ? | 28µM | .
COc1ccc(/C=N/NC(=O)c2cccc([N+](=O)[O-])c2)cc1OC(=O)c1ccccc1 | . | ? | 11µM | . | ?
Cc1cccc(NC(=O)CCCCCn2c(=O)[nH]c3ccsc3c2=O)c1 | . | ? | / | . | .
CCCCCCC/C=C/C1=CC2(C)CC1(C)C(CCCCCCC)CC2=O (stereo not given) | / | . | / | / | /
Cc1ccc(NC(=O)Nc2nc3ccccc3s2)cc1NC(=O)Nc1nc2ccccc2s1 | -74 | / | 14µM | . | /
COc1cc(-c2nnc(CSc3nnc(Nc4ccc(C(C)C)cc4)s3)o2)cc(OC)c1OC | . | ? | 7.08µM | . | ?
Nc1nc(N)c2cc(CNc3ccc(Cl)c(Cl)c3)ccc2n1 | -68.7 | / | / | 35.5µM | /
CN(C(=O)Nc1cccc(C(F)(F)F)c1)C1CCCCC1 | -63 | . | . | . | ?
O=C(c1ccccc1)c1ccccc1N1C(=O)C=CC1=O | -93 | ? | ? | ? | ?
COc1ccc2oc(=O)cc(CN3CCN(Cc4ccc(OC)c(OC)c4OC)CC3)c2c1 | . | / | 3.5µM | . | /
SMILES | HCMV inh | MARV entry inh | HCV inh | FMDV antiviral | Lassa entry inh
CC(=O)c1cccc(-n2c(=O)c3c4c(sc3n(Cc3ccccc3Cl)c2=O)CN(C(C)=O)CC4)c1 | . | ? | / | . | /
COc1ccc(CN2CCOc3ccc(C(O)c4cccnc4)cc3C2)c(F)c1 (stereo not given) | / | / | / | . | /
CC(=O)Oc1ccc(/C=C/c2nc3ccccc3c(=O)o2)cc1 | . | ? | . | . | ?
CCc1cc2c(nc1CC)CCN(CCC(C)=NO[C@@H](C)CN1CCCc3nc(C)c(C)cc31)C2 | / | . | / | / | /
C(=C\c1nnc2c3ccccc3ncn12)/c1ccccc1 | ? | ? | ? | . | ?
C=CCn1c(C)cc(C(=O)COC(=O)/C=C/c2cccc(OC)c2)c1C | ? | / | 13µM | . | /
Cc1cccn2c(=O)cc(COc3cccc(NC(=O)c4ccccc4F)c3)nc12 | -90.9 | / | / | . | .
COc1ccccc1NC(=O)CSc1nnc(NC(=O)NC2CCCCC2)s1 | . | / | / | . | .
CCCCCCCC(=O)C(C)C(=O)N(C)[C@H](Cc1ccc(OC)cc1)C(=O)N(C)[C@H](C(N)=O)C(C)C (stereo not given in full) | . | / | 0.56µM | . | /
CCOC(=O)c1c(C)n(-c2ccc(C)cc2)c2c(C(C(C)=O)C(=O)O)c(Br)c(O)c(O)c12 (stereo not given) | ? | . | 11µM | . | ?
Cc1nc(SCC(=O)N2CCOCC2)c2c(C)c(C)sc2n1 | . | . | . | . | ?
